Reference: PubChem BioAssay (EPA / NIEHS)
Activity calls are given as the source filed them. How the source made its calls: active means hit-call score of the fitted dose curve at least 0.9, where 1 is the maximum; inactive means score below 0.9.

How the values were obtained:
[1] = read-out: TIMP metallopeptidase inhibitor 1 (TIMP1), TIMP1 (gene 7076); experiment: BSK_hDFCGF_TIMP1: BioMAP Diversity Plus: hDFCGF Assay for TIMP metallopeptidase inhibitor 1 (TIMP1) Biomarker Activity (AID 2283062); conditions: primary human foreskin fibroblasts; actives raise or lower the signal
Summary of the method: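 Human skin fibroblasts (primary), hDFCGF system; compound exposure 24 h; TIMP-1 by ELISA; bidirectional fit vs DMSO negative control; overt cytotoxicity by SRB in parallel wells.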

[2] = read-out: Monokine induced gamma interferon (MIG), CXCL9 (gene 4283); experiment: BSK_hDFCGF_MIG: BioMAP Diversity Plus: hDFCGF Assay for Monokine induced gamma interferon (MIG) Biomarker Activity (AID 2283063); conditions: primary human foreskin fibroblasts; actives raise or lower the signal
Summary of the method: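 Chemicals were added to primary human foreskin fibroblast cultures, which were sampled 24 h later. MIG levels were then quantified by ELISA and responses fitted in both directions relative to DMSO.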

[3] = read-out: Matrix Metallopeptidase 1 (MMP1), MMP1 (gene 4312); experiment: BSK_hDFCGF_MMP1: BioMAP Diversity Plus: hDFCGF Assay for Matrix Metallopeptidase 1 (MMP1) Biomarker Activity (AID 2283064); conditions: primary human foreskin fibroblasts; actives raise or lower the signal
Summary of the method: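 Human foreskin fibroblasts exposed to chemical for 24 h; MMP1 detected by ELISA, with DMSO as baseline for bidirectional fitting.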

[4] = read-out: Vascular cell adhesion molecule 1 (VCAM1), VCAM1 (gene 7412); experiment: BSK_hDFCGF_VCAM1: BioMAP Diversity Plus: hDFCGF Assay for Vascular cell adhesion molecule 1 (VCAM1) Biomarker Activity (AID 2283065); conditions: primary human foreskin fibroblasts; actives raise or lower the signal
Summary of the method: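 Human foreskin fibroblast primary cells, chemical exposure 24 h; VCAM-1 by ELISA; bidirectional fit, DMSO = negative control/baseline.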

[5] = read-out: Plasminogen activator inhibitor-1 (PAI1), SERPINE1 (gene 5054); experiment: BSK_hDFCGF_PAI1: BioMAP Diversity Plus: hDFCGF Assay for Plasminogen activator inhibitor-1 (PAI1) Biomarker Activity (AID 2283066); conditions: primary human foreskin fibroblasts; actives raise or lower the signal
Summary of the method: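 Fibroblasts from human foreskin were treated with test chemical. After 24 h, PAI-1 was measured by ELISA. Activity was fitted in both directions relative to DMSO.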

[6] = read-out: Intercellular Adhesion Molecule 1 (ICAM1), ICAM1 (gene 3383); experiment: BSK_KF3CT_ICAM1: BioMAP Diversity Plus: KF3CT Assay for Intercellular Adhesion Molecule 1 (ICAM1) Biomarker Activity (AID 2283067); conditions: primary human keratinocytes with fibroblasts; actives raise or lower the signal
Summary of the method: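 ICAM-1 levels are measured by ELISA 24 h after dosing a primary human co-culture of keratinocytes and foreskin fibroblasts. Activity in either direction is fitted relative to DMSO vehicle.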

[7] = read-out: Interferon-gamma inducible Protein 10 (IP10), CXCL10 (gene 3627); experiment: BSK_KF3CT_IP10: BioMAP Diversity Plus: KF3CT Assay for Interferon-gamma inducible Protein 10 (IP10) Biomarker Activity (AID 2283068); conditions: primary human keratinocytes with fibroblasts; actives raise or lower the signal
Summary of the method: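 In a primary skin co-culture of keratinocytes and fibroblasts, IP-10 is quantified by ELISA at 24 h after dosing. SRB staining of parallel wells monitors overt toxicity. Curves are fitted both directions against DMSO.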

[8] = BSK_KF3CT_SRB: Viability Assessment in the BioMAP Diversity Plus: KF3CT Assay (AID 2283069); conditions: primary human keratinocytes with fibroblasts;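 further: read 24 h after compound addition; fitted for both signal gain and loss against DMSO baseline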
Summary of the method: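 Overt cytotoxicity is assessed as total protein by sulforhodamine B staining in parallel human skin co-cultures at 24 h after dosing. DMSO serves as negative control and baseline.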

[9] = read-out: Interleukin-1 alpha (IL1a), IL1A (gene 3552); experiment: BSK_KF3CT_IL1a: BioMAP Diversity Plus: KF3CT Assay for Interleukin-1 alpha (IL1a) Biomarker Activity (AID 2283070); conditions: primary human keratinocytes with fibroblasts; actives raise or lower the signal
Summary of the method: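 Readout is IL-1a level by ELISA, compared bidirectionally with DMSO as baseline. Cells: human keratinocytes co-cultured with foreskin fibroblasts, harvested 24 h post-dose.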

[10] = read-out: TIMP metallopeptidase inhibitor 2 (TIMP2), TIMP2 (gene 7077); experiment: BSK_KF3CT_TIMP2: BioMAP Diversity Plus: KF3CT Assay for TIMP metallopeptidase inhibitor 2 (TIMP2) Biomarker Activity (AID 2283071); conditions: primary human keratinocytes with fibroblasts; actives raise or lower the signal
Summary of the method: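 Chemicals were dosed onto human skin primary co-cultures of keratinocytes and foreskin fibroblasts, and TIMP-2 was measured by ELISA after 24 hours. Activity in either direction was fitted relative to DMSO.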

[11] = read-out: C-C motif chemokine 2 (Homo sapiens) (UniProt P13500); experiment: BSK_KF3CT_MCP1: BioMAP Diversity Plus: KF3CT Assay for Monocyte Chemoattractant Protein 1 (MCP1/CCL2) Biomarker Activity (AID 2283073); conditions: primary human keratinocytes with fibroblasts; actives raise or lower the signal
Summary of the method: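 ELISA readout of MCP-1 after 24 h chemical dosing of a human skin primary co-culture of keratinocytes and foreskin fibroblasts. Activity was fitted in both directions against DMSO.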

[12] = read-out: Matrix Metallopeptidase 9 (MMP9), MMP9 (gene 4318); experiment: BSK_KF3CT_MMP9: BioMAP Diversity Plus: KF3CT Assay for Matrix Metallopeptidase 9 (MMP9) Biomarker Activity (AID 2283074); conditions: primary human keratinocytes with fibroblasts; actives raise or lower the signal;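 on AC50: MMP9 protein level quantified by ELISA in the co-culture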
Summary of the method: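 Values come from bidirectional fitting relative to DMSO of MMP-9 levels, which were measured by ELISA. Measurements were taken 24 h after chemical dosing of a keratinocyte and foreskin fibroblast co-culture.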

[13] = read-out: urokinase plasminogen activator (uPA), PLAU (gene 5328); experiment: BSK_KF3CT_uPA: BioMAP Diversity Plus: KF3CT Assay for urokinase plasminogen activator (uPA) Biomarker Activity (AID 2283075); conditions: primary human keratinocytes with fibroblasts; actives raise or lower the signal
Summary of the method: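 Values derive from bidirectional fitting against DMSO controls. Keratinocyte/foreskin fibroblast co-cultures received chemical; 24 h later uPA was detected by ELISA, with SRB total-protein staining in parallel wells for overt cytotoxicity.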

CD40, CD40 (gene 958) = experiment: BSK_LPS_CD40: BioMAP Diversity Plus: LPS Assay for CD40 Biomarker Activity (AID 2283076); conditions: primary human HUVEC with PBMC; actives raise or lower the signal
Summary of the method: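 Cells were dosed, incubated 24 h, then assayed for CD40 by ELISA. Gain or loss of signal was analysed relative to DMSO controls. The culture paired human umbilical vein endothelium with peripheral blood mononuclear cells.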

[14] = read-out: E-selectin (Homo sapiens) (UniProt P16581); experiment: BSK_LPS_Eselectin: BioMAP Diversity Plus: LPS Assay for Eselectin Biomarker Activity (AID 2283077); conditions: primary human HUVEC with PBMC; actives raise or lower the signal
Summary of the method: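 Primary human vascular co-culture (endothelium plus PBMC) was dosed with chemical, then E-selectin quantified by ELISA at 24 h. Endpoint values derive from bidirectional curve fitting relative to DMSO.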

[15] = BSK_LPS_SRB: Viability Assessment in the BioMAP Diversity Plus: LPS Assay (AID 2283079); conditions: primary human HUVEC with PBMC;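 further: total protein by sulforhodamine B absorbance as a cytotoxicity measure; measured one day after compound addition; fitted in both directions against DMSO so loss or gain of signal counts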
Summary of the method: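 Readout is SRB absorbance at 560 nm (0.1% stain, TCA-fixed parallel cultures) as a total-protein cytotoxicity measure. Cells: primary human umbilical vein endothelium plus peripheral blood mononuclear cells, 24 h after chemical exposure; DMSO served as baseline.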

[16] = read-out: Interleukin-1 alpha (IL1a), IL1A (gene 3552); experiment: BSK_LPS_IL1a: BioMAP Diversity Plus: LPS Assay for Interleukin-1 alpha (IL1a) Biomarker Activity (AID 2283080); conditions: primary human HUVEC with PBMC; actives raise or lower the signal
Summary of the method: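 ELISA read-out of IL-1 alpha from a human primary vascular co-culture (endothelium plus PBMC) under LPS, sampled 24 hours post-dosing. Activity was fitted in both directions relative to DMSO controls.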

[17] = read-out: Monocyte Chemoattractant Protein-1 (MCP1), CCL2 (gene 6347); experiment: BSK_LPS_MCP1: BioMAP Diversity Plus: LPS Assay for Monocyte Chemoattractant Protein-1 (MCP1) Biomarker Activity (AID 2283081); conditions: primary human HUVEC with PBMC; actives raise or lower the signal
Summary of the method: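 Human endothelial–PBMC co-cultures were dosed with chemical, then LPS-driven MCP-1 levels were quantified by ELISA at 24 h. Activity in either direction was fitted versus DMSO negative control.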

[18] = read-out: Transforming growth factor beta 1 (TGFb1), TGFB1 (gene 7040); experiment: BSK_KF3CT_TGFb1: BioMAP Diversity Plus: KF3CT Assay for Transforming growth factor beta 1 (TGFb1) Biomarker Activity (AID 2283072); conditions: primary human keratinocytes with fibroblasts; actives raise or lower the signal
Summary of the method: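 KF3CT co-culture (keratinocytes + fibroblasts), 24 h exposure → TGF-b1 ELISA → bidirectional fit, DMSO = baseline. Parallel SRB total-protein staining (0.1% SRB, 10% TCA fixation, 560 nm) for cytotoxicity.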

[19] = read-out: Interleukin-8 (IL8), CXCL8 (gene 3576); experiment: BSK_LPS_IL8: BioMAP Diversity Plus: LPS Assay for Interleukin-8 (IL8) Biomarker Activity (AID 2283078); conditions: primary human HUVEC with PBMC; actives raise or lower the signal
Summary of the method: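 Readout is IL-8 by ELISA, taken 24 h after compounds were added to LPS-stimulated endothelial/PBMC co-cultures. Both increases and decreases relative to DMSO control were scored through bidirectional fitting.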

E-selectin (Homo sapiens), sequence (P16581 whole entry, looked up): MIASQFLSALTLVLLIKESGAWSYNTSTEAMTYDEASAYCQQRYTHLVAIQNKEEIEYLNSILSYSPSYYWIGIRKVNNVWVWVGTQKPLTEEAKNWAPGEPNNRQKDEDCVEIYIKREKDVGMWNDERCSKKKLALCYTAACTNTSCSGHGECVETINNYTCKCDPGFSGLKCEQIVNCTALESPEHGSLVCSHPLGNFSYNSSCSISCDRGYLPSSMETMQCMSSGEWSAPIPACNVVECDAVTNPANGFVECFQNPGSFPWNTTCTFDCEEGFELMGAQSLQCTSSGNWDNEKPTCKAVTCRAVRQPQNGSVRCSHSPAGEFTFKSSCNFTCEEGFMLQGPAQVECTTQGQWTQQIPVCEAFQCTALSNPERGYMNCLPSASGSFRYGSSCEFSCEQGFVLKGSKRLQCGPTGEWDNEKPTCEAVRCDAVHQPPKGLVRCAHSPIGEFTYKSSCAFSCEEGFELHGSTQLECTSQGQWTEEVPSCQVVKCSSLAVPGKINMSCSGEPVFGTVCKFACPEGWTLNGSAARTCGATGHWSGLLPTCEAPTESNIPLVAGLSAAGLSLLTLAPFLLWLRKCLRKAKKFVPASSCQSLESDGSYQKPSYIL

SMILES: OC[C@H]1O[C@H](O[C@]2(CCl)O[C@H](CCl)[C@@H](O)[C@@H]2O)[C@H](O)[C@@H](O)[C@H]1Cl
- outcome [1]: inactive
- outcome [2]: inactive
- outcome [3]: inactive
- outcome [4]: inactive
- outcome [5]: inactive
- outcome [6]: inactive
- outcome [7]: inactive
- outcome [8]: inactive
- outcome [9]: inactive
- outcome [10]: inactive
- outcome [11]: inactive
- outcome [12]: inactive
- outcome [13]: inactive
- outcome (CD40, CD40 (gene 958)): inactive
- outcome [14]: inactive
- outcome [15]: inactive
- outcome [16]: inactive
- outcome [17]: inactive

SMILES: N#Cc1ccc(CC(=NNC(=O)Nc2ccc(OC(F)(F)F)cc2)c2cccc(C(F)(F)F)c2)cc1
- outcome [1]: inactive
- outcome [2]: inactive
- outcome [3]: inactive
- outcome [5]: inactive
- outcome [6]: inactive
- outcome [7]: inactive
- outcome [8]: inactive
- outcome [9]: inactive
- AC50 [10]: 2.21 µM (active)
- AC50 [18]: 463 nM (active)
- outcome [11]: inactive
- outcome [12]: inactive
- outcome [13]: inactive
- outcome (CD40, CD40 (gene 958)): inactive
- outcome [14]: inactive
- outcome [19]: inactive
- outcome [15]: inactive
- outcome [16]: inactive
- outcome [17]: inactive

SMILES: CCCCC(CC)COC(=O)/C=C\C(=O)OCC(CC)CCCC (stereo unspecified)
- outcome [1]: inactive
- outcome [2]: inactive
- outcome [3]: inactive
- outcome [4]: inactive
- AC50 [5]: 7.23 µM (active)
- outcome [6]: inactive
- outcome [7]: inactive
- outcome [8]: inactive
- outcome [9]: inactive
- outcome [10]: inactive
- outcome [18]: inactive
- outcome [11]: inactive
- outcome [12]: inactive
- outcome [13]: inactive
- outcome (CD40, CD40 (gene 958)): inactive
- outcome [14]: inactive
- outcome [15]: inactive
- outcome [16]: inactive
- outcome [17]: inactive

SMILES: CN(CCOc1ccc(CC2SC(=O)NC2=O)cc1)c1ccccn1 (stereo unspecified)
- outcome [1]: inactive
- outcome [2]: inactive
- outcome [3]: inactive
- outcome [5]: inactive
- outcome [6]: inactive
- outcome [7]: inactive
- outcome [8]: inactive
- AC50 [9]: 582 nM (active)
- outcome [10]: inactive
- AC50 [18]: 16 nM (active)
- outcome [11]: inactive
- AC50 [12]: 3.97 µM (active)
- AC50 [13]: 16 nM (active)
- AC50 (CD40, CD40 (gene 958)): 13 µM (active)
- outcome [14]: inactive
- outcome [19]: inactive
- outcome [15]: inactive
- outcome [16]: inactive
- outcome [17]: inactive

SMILES: C=C[Si](OCC)(OCC)OCC
- outcome [1]: inactive
- outcome [2]: inactive
- outcome [3]: inactive
- outcome [5]: inactive
- outcome [6]: inactive
- outcome [7]: inactive
- outcome [8]: inactive
- outcome [9]: inactive
- outcome [10]: inactive
- outcome [18]: inactive
- outcome [11]: inactive
- outcome [12]: inactive
- outcome [13]: inactive
- outcome (CD40, CD40 (gene 958)): inactive
- outcome [14]: inactive
- outcome [15]: inactive
- outcome [16]: inactive
- outcome [17]: inactive

SMILES: CC(C)Oc1ccccc1O
- outcome [1]: inactive
- outcome [2]: inactive
- outcome [3]: inactive
- outcome [5]: inactive
- outcome [6]: inactive
- outcome [7]: inactive
- outcome [8]: inactive
- outcome [9]: inactive
- outcome [10]: inactive
- outcome [18]: inactive
- outcome [11]: inactive
- outcome [12]: inactive
- outcome [13]: inactive
- outcome (CD40, CD40 (gene 958)): inactive
- outcome [14]: inactive
- outcome [19]: inactive
- outcome [15]: inactive
- outcome [16]: inactive
- outcome [17]: inactive

SMILES: CC(=O)/C=C/C1=C(C)CCCC1(C)C
- outcome [1]: inactive
- outcome [2]: inactive
- outcome [3]: inactive
- outcome [5]: inactive
- outcome [6]: inactive
- outcome [7]: inactive
- outcome [8]: inactive
- outcome [9]: inactive
- outcome [10]: inactive
- outcome [18]: inactive
- outcome [11]: inactive
- outcome [12]: inactive
- outcome [13]: inactive
- outcome (CD40, CD40 (gene 958)): inactive
- outcome [14]: inactive
- outcome [19]: inactive
- outcome [15]: inactive
- outcome [16]: inactive
- outcome [17]: inactive
